From publication PMC4336329 (PLoS ONE, 2015) come the findings set out here.

The whole screen tested about 310,000 compounds, of which about 14,000 (4.5%) showed an effect of 50% or more. Effects have a minus sign here. Only a selection was taken, and strong results are over-represented in it overall.
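Also: peak tail current of the secondary pulse compared with the same well before compound.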

human ether-à-go-go-related gene (hERG) potassium channel, sequence (Q12809 whole entry, looked up): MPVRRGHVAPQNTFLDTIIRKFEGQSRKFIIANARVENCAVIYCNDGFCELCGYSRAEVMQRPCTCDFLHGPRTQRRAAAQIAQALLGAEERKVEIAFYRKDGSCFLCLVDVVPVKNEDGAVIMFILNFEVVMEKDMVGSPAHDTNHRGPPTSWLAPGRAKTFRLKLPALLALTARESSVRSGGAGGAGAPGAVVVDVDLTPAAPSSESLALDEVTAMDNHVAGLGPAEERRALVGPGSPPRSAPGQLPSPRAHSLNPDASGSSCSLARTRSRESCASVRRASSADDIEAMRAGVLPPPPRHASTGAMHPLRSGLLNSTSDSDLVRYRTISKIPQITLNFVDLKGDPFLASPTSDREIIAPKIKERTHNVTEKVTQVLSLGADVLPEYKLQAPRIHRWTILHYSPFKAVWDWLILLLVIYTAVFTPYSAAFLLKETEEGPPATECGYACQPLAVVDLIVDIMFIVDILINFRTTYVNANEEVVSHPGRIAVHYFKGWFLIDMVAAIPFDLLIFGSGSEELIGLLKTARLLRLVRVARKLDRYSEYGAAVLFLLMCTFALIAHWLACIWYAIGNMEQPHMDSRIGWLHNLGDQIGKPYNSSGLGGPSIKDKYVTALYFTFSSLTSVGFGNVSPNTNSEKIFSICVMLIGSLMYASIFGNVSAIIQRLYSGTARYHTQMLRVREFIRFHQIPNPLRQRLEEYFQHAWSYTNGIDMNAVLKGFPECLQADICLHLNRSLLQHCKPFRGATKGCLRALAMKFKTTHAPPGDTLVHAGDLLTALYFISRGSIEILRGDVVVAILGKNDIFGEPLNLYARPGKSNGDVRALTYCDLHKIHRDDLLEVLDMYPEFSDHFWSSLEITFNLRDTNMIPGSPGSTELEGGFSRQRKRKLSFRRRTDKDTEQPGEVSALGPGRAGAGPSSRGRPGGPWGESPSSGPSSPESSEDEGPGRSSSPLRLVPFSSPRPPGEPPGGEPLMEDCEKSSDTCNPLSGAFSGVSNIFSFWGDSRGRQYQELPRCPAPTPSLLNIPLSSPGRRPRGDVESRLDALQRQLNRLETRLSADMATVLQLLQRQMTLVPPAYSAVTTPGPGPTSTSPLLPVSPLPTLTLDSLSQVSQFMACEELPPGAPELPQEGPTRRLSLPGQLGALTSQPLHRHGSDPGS

The experiment addresses human ether-à-go-go-related gene (hERG) potassium channel (human, UniProt Q12809). Description: primary screen, population patch clamp on CHO cells stably expressing hERG; higher = less effect of the substance.
For `O=C(O)CCc1n[nH]c(=S)[nH]c1=O`, the “hERG current change (%, negative = inhibition) at 10uM” value is 5.81%.
Next, `CCN1CCc2c(C#N)c(N3CCOCC3)nc(N3CCOCC3)c2C1`: 5.21%; `O=C(Nc1nccs1)C1CCCN1/C=C/C(=O)C(F)(F)F` (centres unmarked): 13.9%.
With `CC1C(=O)N2CCCc3cc(S(=O)(=O)N4CCC(C(N)=O)CC4)cc1c32` (centres unmarked), the “hERG current change (%, negative = inhibition) at 10uM” value came out at 7.24%.
As for `COc1cc(CN2CCN(c3ccccc3F)CC2)c([N+](=O)[O-])cc1OC`, the “hERG current change (%, negative = inhibition) at 10uM” value came out at -27.4%.
The same measure for `CCn1c(SCC(=O)N2CCN(c3ccccc3)CC2)nnc1-c1c[nH]c2ccccc12`: -53.6%; for `O=C(COc1ccccc1)Nc1nnc(COc2ccccc2)s1`: 4.24%.
Next, `COCc1c(C(=O)N2CCN(Cc3ccc4c(c3)OCO4)CC2)oc2ccccc12`: -40.8%; `Cc1cccc(NC(=O)CN2CCN(C(=O)c3cncn3-c3ccc(F)cc3)CC2)c1C`: -60.9%.
The same measure for `CCC(C)C1(CC)C(=O)NC(=O)N=C1N` (centres unmarked): 36.1%; for `CN(C)CCCN(C(=O)c1ccc(S(=O)(=O)N2CCCCCC2)cc1)c1nc2c(F)cccc2s1.Cl`: -66.2%; for `Cc1ccc(S(=O)(=O)N2CCOC2CNC(=O)C(=O)NCc2ccccc2)cc1` (centres unmarked): -10.3%.
As for `COc1ccc(CCN(C)C2CCCN(C(=O)c3ccnn3C)C2)cc1OC` (centres unmarked), the “hERG current change (%, negative = inhibition) at 10uM” value is recorded as -21.1%.
In the case of `CCC(Oc1ccccc1)C(=O)N(Cc1ccccc1)c1ccccn1` (centres unmarked), the “hERG current change (%, negative = inhibition) at 10uM” value is given as -6.96%.
The same measure for `O=C(Nc1ccccc1N1CCCCC1)C1=COCCO1`: -32.6%; for `CCCCOc1ccc(C(=O)NCC(=O)N2CC=C(c3ccccc3)CC2)cc1`: 16.8%; for `CN(C)CCN(C(=O)c1ccc2c(c1)OCCO2)c1nc2ccc(Cl)cc2s1.Cl`: -1.19%.
The same measure for `CCN1C(=O)C(=O)N(Cc2ccc(OC)c(F)c2)C1=O`: 15.1%; for `CC(C)(C)C(=O)Cn1c(=O)n(-c2ccc(F)cc2F)c(=O)c2sccc21`: 4.28%.
With `CSc1cccc(CN2CCCC(C(=O)Nc3cccc(-n4cccn4)c3)C2)c1` (centres unmarked), the “hERG current change (%, negative = inhibition) at 10uM” value is -28.6%.
Next, `COc1ccc(-c2nc(-c3ccc(NC(=O)c4ccncc4)cc3)no2)cc1OC`: 7.54%; `C/C(=C\[C@@H](NP(=O)(c1ccccc1)c1ccccc1)c1ccccc1)CO[Si](c1ccccc1)(c1ccccc1)C(C)(C)C`: 5.58%; `O=C(C[n+]1cc(-c2ccccc2)n2c1CCC2)OCc1ccccc1.[Br-]`: -15.2%.
`COc1ccc(/C=N/NC(=O)c2ccncc2)cc1Cn1nc([N+](=O)[O-])c(Br)c1C`: the “hERG current change (%, negative = inhibition) at 10uM” value is on record as -49.4%.
The same measure for `Cl.O=C(CN1CCN(C(=O)c2cccc(F)c2)CC1)NC1CCCCC1`: 2.39%; for `CCN(CC)C(=O)CC(c1ccc2c(c1)OCO2)c1c(O)cc(OC)cc1OC` (centres unmarked): -2.77%; for `CCOc1ccc(CNC(=O)C(=O)c2cn(CC(=O)N3CCOCC3)c3ccccc23)cc1OC`: 17.1%.
Next, `CC(C)OCC(O)CN1CCN(C(c2ccccc2)c2ccccc2)CC1.Cl` (centres unmarked): -58.1%; `Cn1c(=O)c2c(nc(SCC(=O)NCc3ccc4c(c3)OCO4)n2Cc2ccccc2)n(C)c1=O`: -46.9%.
Turning to `COc1ccc(C(=O)N2CCC(C(=O)Nc3cccc(C)c3)CC2)cc1OC`, the “hERG current change (%, negative = inhibition) at 10uM” value came out at -38.9%.
Regarding `COC(=O)Cn1c(=O)c(=O)n(CC(=O)OC)c2ccccc21`, the “hERG current change (%, negative = inhibition) at 10uM” value is recorded as 22.7%.
Consider `Cc1cc2c(cc3c(=O)n(CC(=O)NCCCN4CC(C)CC(C)C4)ncn32)s1` (centres unmarked), for which the “hERG current change (%, negative = inhibition) at 10uM” value is reported as -53.4%.
Turning to `COc1ccc(C(=O)NCCc2nnc3ccc(SCC(=O)Nc4cc(C)on4)nn23)cc1`, the “hERG current change (%, negative = inhibition) at 10uM” value was 4.8%.
The same measure for `CC(C)Cc1ccc(CN2CCCC(NC(=O)c3cccc(-n4cnnc4)c3)C2)cc1` (centres unmarked): -81%; for `CC1CN(C(=S)Nc2ccc(SC(F)F)cc2)CC(C)O1` (centres unmarked): -27.6%; for `COc1ccc(OCCOc2ccc(/C=C3\C(=N)N4N=C(C)SC4=NC3=O)cc2)cc1`: 6.54%.
The same measure for `O=C(CSc1nc2ccccc2c(=O)n1Cc1ccc(Cl)cc1)NCc1cccs1`: -52.5%; for `O=S(=O)(c1ccc(F)cc1)N1CCC2(CC1)OCCN2S(=O)(=O)c1cccs1`: -10.9%.
Next, `Cc1c(-c2cc[n+]([O-])cc2)oc2ccc(Br)cc2c1=O`: -54.2%.
On to `CC(C)COc1ccc(C(=O)N2C(=O)c3ccc(N)cc3C2=O)cc1`, for which the “hERG current change (%, negative = inhibition) at 10uM” value is reported as 4.32%.
Next, `Cc1cccc(OCc2nnc(SCC(=O)O)n2Cc2ccccc2)c1`: 28.1%; `Cc1c(C(=O)NCc2ccccc2CN2CCCC2)oc2c(F)cccc12`: -70.5%; `O=C(CSc1nnc(-c2ccncc2)n1Cc1ccco1)Nc1ccccc1Cl`: -36.3%.
The same measure for `O=C(CSc1nnc(-c2ccncc2)s1)Nc1ccccc1`: 3.19%; for `CCC(C)(C)n1nnnc1C(c1ccc(C)cc1)N1CCN(C(=O)c2ccco2)CC1` (centres unmarked): -45.8%.
Next, `COc1ccc(N(C)S(=O)(=O)c2cccc(C(=O)NC3CCCCC3C)c2)cc1` (centres unmarked): -6.33%; `C/C(N)=C(/C#N)C(=O)COC(=O)C1CCN(C(=O)c2ccc(Cl)cc2)CC1`: -14.3%.
In the case of `CCC1(OC(=O)c2ccccc2)CC(C)N(C)CC1C.Cl` (centres unmarked), the “hERG current change (%, negative = inhibition) at 10uM” value is recorded as -7.85%.
The same measure for `CCCNCCC(c1ccco1)c1ccccc1OC` (centres unmarked): -41.8%.
With `Cc1nc2scc(C)n2c(=O)c1S(=O)(=O)N1CCN(c2ccc([N+](=O)[O-])cc2)CC1`, the “hERG current change (%, negative = inhibition) at 10uM” value is recorded as -12%.
The same measure for `Cc1cc(C(=O)N/N=C/C=C/c2ccc(Br)cc2)n[nH]1`: 9.77%.
`CC(=O)N1CCCC(N2CCN(c3cccc(C(F)(F)F)c3)CC2)C1` (centres unmarked): the “hERG current change (%, negative = inhibition) at 10uM” value is -3.73%.
The same measure for `Cc1ccnn1CC(=O)N/N=C/c1ccc([N+](=O)[O-])s1`: -3.9%.
The same measure for `O=C(c1ccc(Cn2cc(Br)cn2)cc1)N1CCN(c2ccccc2)CC1`: -57.4%; for `Cc1ccc(NC(=O)c2cc(S(=O)(=O)N(C)C)ccc2N2CCCC2)cc1S(=O)(=O)N(C)C`: -26.5%.
Next, `COc1ccc(/C=C/C(=O)NCCCN2CCCC2)cc1`: -44.5%.
